Data as given in the supplement of paper PMC8975748.
Where a name gives a salt, the structure may show the parent alone.

Tested on: Saccharomyces cerevisiae BY4741 SeMeCo community
Assay: z-score of subpopulation abundance vs DMSO median, subpopulation auxotrophic for HM; higher = larger share of this subpopulation than in DMSO controls
Details: 10 µM; 24 h; SM minimal medium; subpopulation (auxotrophy): HM
Experimental: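 Fluorescent four-plasmid SeMeCo (self-establishing metabolically cooperating S. cerevisiae BY4741 community; plasmids pH-mRuby2, pL-mWasabi, pU-eCFP, pM-TagRFP657) was grown 24 h in minimal SM medium with each Selleck FDA-approved drug at 10 µM in 384-well plates. Cells were fixed and imaged by high-content confocal microscopy. For each auxotrophic subpopulation (and the prototroph), a z-score gives the deviation from the DMSO vehicle-control population median.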

Structure (SMILES) | z-score of subpopulation abundance
C=C[C@H]1CN2CC[C@H]1C[C@H]2[C@H](O)c1ccnc2ccccc12 [Cinchonidine] | -0.43
CN(C)[C@@H]1C(=O)C(C(N)=O)=C(O)[C@@]2(O)C(=O)C3=C(O)c4c(O)cccc4[C@@](C)(O)[C@H]3[C@H](O)[C@@H]12 [Oxytetracycline (Terramycin)] | 0.64
CN(C)[C@@H]1C(=O)C(C(N)=O)=C(O)[C@@]2(O)C(=O)C3=C(O)c4c(O)cccc4[C@@](C)(O)[C@H]3C[C@@H]12 [Tetracycline HCl] | 0.72
C[C@@H]1O[C@@H](O[C@H]2C[C@@H](O)[C@]3(CO)[C@H]4[C@H](O)C[C@]5(C)[C@@H](C6=CC(=O)OC6)CC[C@]5(O)[C@@H]4CC[C@]3(O)C2)[C@H](O)[C@H](O)[C@H]1O [Ouabain] | -0.63
C=CC[C@]1(O)CC[C@H]2[C@@H]3CCC4=CC(=O)CCC4=C3C=C[C@@]21C [Altrenogest] | -0.25
CCCN1C[C@H](CSC)C[C@@H]2c3cccc4[nH]cc(c34)C[C@H]21 [Pergolide Mesylate] | -0.36
CC(NC(C)(C)C)C(=O)c1cccc(Cl)c1 (centres undefined) [Amfebutamone (Bupropion) HCl] | -0.38
CN(C)[C@@H]1C(=O)C(C(N)=O)=C(O)[C@@]2(O)C(=O)C3=C(O)c4c(O)ccc(Cl)c4[C@@](C)(O)[C@H]3C[C@@H]12 [Chlortetracycline HCl] | -0.67
CN(C)C(=O)Oc1ccc[n+](C)c1 [Pyridostigmine Bromide] | 0.07
CCOC(=O)Nc1ccc(NCc2ccc(F)cc2)cc1N [Retigabine 2HCl] | 0.88
CN[C@@H]1[C@@H](O)[C@@H](O[C@@H]2[C@@H](O)[C@H](O[C@H]3O[C@H]([C@@H](C)O)[C@@H](O)[C@H](O)[C@H]3N)[C@@H](N)C[C@H]2N)OC[C@]1(C)O [Geneticin (G418 Sulfate)] | -0.26
Oc1cccc2cccnc12 [8-Hydroxyquinoline] | 2.14
CC[C@@H](C(N)=O)N1CCCC1=O [Levetiracetam] | -0.1
CC1(C)SC2C(N)C(=O)N2C1C(=O)O (centres undefined) [6-Aminopenicillanic acid] | 0.18
CN(C)C(=O)Oc1cccc([N+](C)(C)C)c1 [Neostigmine Bromide] | -0.54
CC[C@H]1CN2CC[C@]3(C(=O)Nc4ccccc43)[C@@H]2C[C@@H]1/C(=C\OC)C(=O)OC [Rhynchophylline] | -0.29
C[C@H]1O[C@H](O[C@H]2[C@H](O)[C@@H](O)[C@@H](O)[C@H](O)[C@@H]2O)[C@@H](N)C[C@@H]1NC(=N)C(=O)O [Kasugamycin hydrochloride] | -0.08

Structure (SMILES) | z-score of subpopulation abundance
O=c1[nH]c2ccccc2n1CCCN1CCC(n2c(=O)[nH]c3cc(Cl)ccc32)CC1 [Domperidone] | 0.27
CC(=O)OCC1=C(C(=O)O)N2C(=O)C(N)C2SC1 (centres undefined) [7-Aminocephalosporanic acid] | -0.48
C=CCN1C[C@H](C(=O)N(CCCN(C)C)C(=O)NCC)C[C@@H]2c3cccc4[nH]cc(c34)C[C@H]21 [Cabergoline] | -0.83
CCC1=C[C@H]2CN3CCc4c([nH]c5ccccc45)[C@](C(=O)OC)(C2)[C@H]13 [Catharanthine] | -0.61
C[N+]1(C)[C@@H]2C[C@@H](OC(=O)[C@H](CO)c3ccccc3)C[C@H]1[C@@H]1O[C@@H]12 [Methscopolamine] | 0.16
Cc1cc(C(C#N)c2ccc(Cl)cc2)c(Cl)cc1NC(=O)c1cc(I)cc(I)c1O (centres undefined) [Closantel] | -0.13
NCCc1c[nH]c2ccc(O)cc12 [Serotonin HCl] | 0.16
NC(=O)CN1CCCC1=O [Piracetam] | 1.21
COc1ccc2c3c([nH]c2c1)C(C)=NCC3 [Harmaline] | 3.18
N[C@@H]1C[C@H]1c1ccccc1 [Tranylcypromine (2-PCPA) HCl] | -0.71
C[C@@H]1CC[C@H]2[C@@H](C)C(=O)O[C@@H]3O[C@@]4(C)CC[C@@H]1[C@]32OO4 [Artemisinin] | -2.41
CN1C(=O)COc2c(C(=O)NC3CN4CCC3CC4)cc(Cl)cc21 (centres undefined) [Azasetron HCl] | 0.88
C#C[C@]1(O)C=C[C@H]2[C@@H]3CCC4=CC(=O)CC[C@@H]4[C@H]3CC[C@@]21CC [Gestodene] | 0.34
CN1[C@@H]2C[C@@H](OC(=O)[C@H](CO)c3ccccc3)C[C@H]1[C@@H]1O[C@@H]12 [Scopolamine HBr trihydrate] | -1.19
COc1cc2c(cc1OC)C1CC(=O)C(CC(C)C)CN1CC2 (centres undefined) [Tetrabenazine (Xenazine)] | 0.63
CCN(C)C(=O)Oc1cccc([C@H](C)N(C)C)c1 [Rivastigmine Tartrate] | -1.12
NCC(O)c1ccc(O)cc1 (racemic) [(+,-)-Octopamine HCl] | -0.78
